Assay outcomes deposited in PubChem by National Center for Advancing Translational Sciences (NCATS).
Rows were chosen to be rich in hits. Some 3.9% of all compounds tested hit in one or more screens of this group.
BRCA1 expr up: activators of BRCA1 expression. MCF7-BRCA1-FFLuc reporter, luminescence, 48 h; response scale: scaled: vehicle 0%, 10 µM genistein 100%. Potency, µM (series often up to 46.1 µM), without a hit: at the highest dose activation, actives largely listed as activators. hit rate 1.1% among 380,000. AID 624202; also: nearly all actives have a fitted effect of over 80% in size
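Activators of BRCA1 expression were detected as increased firefly luciferase luminescence in engineered MCF7 cells after 48 h compound incubation. Signals were scaled to genistein 10 microM as full activation.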
Tb PFK block: blocks T. brucei phosphofructokinase; O15648; T. brucei PFK, ADP-Glo luminescence; Potency, µM (doses to about 57.5 µM), for inactives: at the top dose activity, negative = inhibition, most hits filed as inhibitors; hit rate 0.17% among 330,000; AID 485367;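 also: 0% = uninhibited 1x PFK enzyme wells and -100% = no-enzyme wells; nearly all actives have a fitted effect of over 60% in size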
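Luminescent ADP detection (ADP-Glo, two-step: ATP depletion then ADP-to-ATP conversion for luciferase) reported PFK activity after 45 min room-temperature reaction of 1.25 nM enzyme with 0.5 mM F6P and 0.1 mM ATP at pH 8.0.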
VDR inh: inhibitors of human vitamin D receptor; AID 504847; VDR-SRC2-3 peptide fluorescence polarization, 2 h; Potency, µM, without a hit: max response, negative = inhibition, most hits filed as inhibitors; hit rate 0.93% among 400,000; also: % is scaled to controls: 0 for no effect and ±100 for the full control effect
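Two reagent solutions held at 4 deg C in the dark were dispensed, compounds pinned at 23 nl, and the mixture incubated 2 h at room temperature. Read-out: fluorescence polarization of VDR–SRC2-3 peptide binding.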
PLK1 PBD inh: inhibitors of human PLK1 polo-box domain binding | hit rate 2.8% among 360,000 | Plk1 PBD binding of FITC phosphopeptide, fluorescence polarization | Potency, µM, for the others: max response, negative = inhibition, usual class: inhibitors | P53350; also: series mostly up to about 57 µM; % is scaled to controls: 0 for no effect and ±100 for the full control effect; nearly all actives have a fitted effect of over 65% in size
Target sequence (P53350 whole entry, looked up, the tested form may be a part): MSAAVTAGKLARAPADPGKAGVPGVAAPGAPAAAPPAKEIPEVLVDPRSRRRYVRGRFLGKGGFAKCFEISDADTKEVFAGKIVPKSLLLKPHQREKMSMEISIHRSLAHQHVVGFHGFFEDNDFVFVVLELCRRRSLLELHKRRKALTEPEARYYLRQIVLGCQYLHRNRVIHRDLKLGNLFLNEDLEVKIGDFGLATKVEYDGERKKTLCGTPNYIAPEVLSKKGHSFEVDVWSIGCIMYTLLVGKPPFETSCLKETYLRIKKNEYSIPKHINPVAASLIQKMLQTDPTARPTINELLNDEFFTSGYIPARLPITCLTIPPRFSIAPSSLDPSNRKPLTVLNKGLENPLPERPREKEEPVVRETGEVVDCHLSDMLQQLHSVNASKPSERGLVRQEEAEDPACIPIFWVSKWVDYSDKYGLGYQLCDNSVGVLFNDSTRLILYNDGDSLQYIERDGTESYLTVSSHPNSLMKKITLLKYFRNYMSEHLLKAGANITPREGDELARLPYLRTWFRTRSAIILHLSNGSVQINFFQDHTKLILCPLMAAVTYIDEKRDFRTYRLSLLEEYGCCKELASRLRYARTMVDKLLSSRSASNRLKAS
* hit, by the source's call; u = inconclusive; x = no result given. Calls follow the shape of the dose curve; as a rule, active = well fitted curve in the direction sought with a large enough effect; inconclusive = small, poorly fitted or top-dose-only effect, or another doubt; inactive = no such curve, though single readings can be large; an effect the other way counts as inactive or inconclusive. Potency is read from the fitted curve at half-maximal effect.

SMILES	BRCA1 expr up	Tb PFK block	VDR inh	PLK1 PBD inh
COc1ccc(C(=S)N2CCOCC2)cc1OC(=O)c1ccc([N+](=O)[O-])cc1	-4%	-15%	u	17µM*
CC1(C(=O)O)CCCN(C(=O)c2cc3ccccc3s2)C1 (stereo not given)	-44%	x	x	-6%
Cc1cc(NC(=O)c2ccc(NC(=O)C(C)Oc3ccccc3)cc2)no1 (stereo not given)	13µM*	2%	-6%	1%
O=C(c1ccccc1)c1cc2ccccc2oc1=O	53%	12%	19%	0%
C[C@@H]1CN([C@@H](C)CO)C(=O)c2cc(Br)cnc2O[C@@H]1CN(C)Cc1cncnc1	11%	x	x	3%
COCCNc1nc(-c2ccccc2OC)nc2ccccc12	x	x	-3%	x
CC(C)N1C(=O)S/C(=C\c2ccc(-c3ccc(Cl)c(C(=O)O)c3)o2)C1=O	u	3%	u	u
O=C(Cc1ccc(Cl)cc1)NNC(=O)c1cnccn1	1%	-18%	-18%	30µM*
COC(=O)C1CCN(C(c2cc(OC)c(OC)c(OC)c2)c2sc3nc(C)nn3c2O)CC1 (stereo not given)	-16%	-1%	-7%	2%
[O-]c1n[n+](-c2ccc(Cl)cc2)cc2ccccc12	-3%	-2%	u	3.4µM*
Nc1cc(=O)[nH]c(SCC(=O)Nc2cc([N+](=O)[O-])ccc2Cl)n1	-30%	-13%	-15%	21µM*
Cc1cccc(C)c1NC(=S)N/N=C1\CC2CC=CC12 (stereo not given)	51%	-2%	u	15µM*
CCn1ccnc1CN1CCc2c([nH]c3ccccc23)C1CC(C)C (stereo not given)	-26%	-2%	-10%	4%
CC(=O)Nc1ccc(C(=O)Nc2nc(-c3ccccn3)cs2)cc1	0%	u	-24%	24µM*
CCCCCO	7%	6%	-4%	-15%
CC(C)Sc1nc(N)nc(-c2cccs2)c1C#N	4µM*	-8%	4%	-3%
CCCCN1CCC[C@@H]1CNC(=O)c1cc(C#N)c2ccccc2c1OC	x	x	-29%	x
COc1ccccc1C1N=C(c2ccccc2C)NO1 (stereo not given)	13µM*	1%	-15%	-3%
Cc1ccc(OCCn2nnc3ccccc32)cc1C	4.5µM*	-2%	14%	6%
COc1ccc(C(=S)N2CCOCC2)cc1OC(=O)c1ccccc1	3%	-2%	-10%	27µM*
CN(C(=S)NC(=O)Cc1ccccc1)c1ccccc1	14%	-2%	-28%	30µM*
NC(CSC(c1ccccc1)(c1ccccc1)c1cccc2ccccc12)C(=O)O (stereo not given)	-37%	x	u	27µM*
O=C1N/C(=N/O)S/C1=C/c1cccnc1	11%	-8%	-20%	24µM*
COc1ccc(-c2coc3cc(O)ccc3c2=O)c(OC)c1O	x	x	-2%	x
CC(=O)OCCNc1cc(Sc2nc3ccccc3[nH]2)c2nonc2c1[N+](=O)[O-]	-102%	u	14µM*	2.7µM*
SMILES	BRCA1 expr up	Tb PFK block	VDR inh	PLK1 PBD inh
Cc1ccc(C)c(N2CCN(C(=O)c3cc(S(=O)(=O)N4CCC(C)CC4)cn3C)CC2)c1	10%	x	3%	x
NC(=O)CSc1nnnn1-c1cccc(Cl)c1	5%	7%	-15%	5%
Cc1cc2[nH]c(=S)[nH]c2cc1C	17%	-24%	-12%	6µM*
COc1ccc(CNC(=O)CN2C(=O)C(c3ccccc3)Oc3cccnc32)cc1 (stereo not given)	0%	1%	10%	-2%
COc1ccc(-c2nc3scc(CCNS(=O)(=O)c4ccc(Oc5ccccc5)cc4)n3n2)cc1OC	x	x	11%	x
COc1ccc2[nH]c(=O)c(C(=O)O)cc2c1	-12%	0%	-9%	-9%
COc1ccc(-n2c(SCC(=O)NCc3ccc(Cl)cc3)nc3ccsc3c2=O)cc1	15%	x	5%	x
O=C(NCCC1CCCC1)c1cccs1	11µM*	1%	-19%	8%
CC[C@H](C)[C@@H](CO)NC(=O)[C@H]1O[C@@H](n2ccc(=O)[nH]c2=O)[C@H](O)[C@@H]1O	-5%	x	x	-3%
Cc1cc(SCC(=O)c2ccc(Cl)cc2)nc(=O)[nH]1	74%	13%	u	24µM*
COc1ccc2c(c1)O/C(=C\c1ccccc1C)C2=O	13µM*	4%	5%	-2%
CN1CCN(NS(=O)(=O)c2cccs2)CC1	-2%	0%	-20%	9.5µM*
CC1(C)Nc2cccc3c(N=Nc4ccc(N=Nc5ccccc5)c5ccccc45)ccc(c23)N1	-64%	x	x	x
CC(=O)Nc1ccc2c(c1)c1ccccc1n2C(C)=O	-2%	1%	u	4%
C/C(O)=C(\N=Nc1cc(C)ccc1O)C(N)=O	-30%	-3%	-3%	30µM*
Cc1ccc(NC(=O)CC2CCCC2)c(Br)c1	13µM*	1%	-7%	3%
COc1ccc2nc3oc(C(=O)N4CCCCC4)cc3cc2c1	7.1µM*	1%	6%	-29%
COC/C=C/C1=CC2=CC(=O)C(C)(OC(=O)c3cnc4ccccc4n3)C(=O)C2=CN1c1ccc(CO)cc1 (stereo not given)	x	4.8µM*	x	x
Nc1nc(=S)n(-c2ccccc2)[nH]1	0%	-26%	-12%	24µM*
C=CCOc1ccc(Br)cc1/C=C1/SC(=Nc2ccc(C(=O)O)cc2)NC1=O	-4%	-2%	-15%	21µM*
CCc1ccc(NC(=O)Nc2cc(C(=O)O)ccc2N2CC3CC(C2)c2cccc(=O)n2C3)cc1 (stereo not given)	31%	-2%	-12%	-14%
CC(C)C[C@@H](CNCC(=O)[C@H](Cc1c[nH]c2ccccc12)NC(=O)c1[nH]cnc1C(=O)N[C@@H](C)CN)NC(=O)c1nc[nH]c1C(=O)N[C@@H](CC(=O)O)C(=O)O	-6%	x	u	27µM*
O=Cc1cn(CC(=O)N2CCCc3ccccc32)c2ccccc12	-38%	-3%	-13%	2.7µM*
NC(=O)SCC(=O)Nc1ccc(Cl)c(Cl)c1	-38%	-9%	u	0%
Cc1ccc(CNC(C)(C)CO)cc1	51%	-4%	6%	-15%
SMILES	BRCA1 expr up	Tb PFK block	VDR inh	PLK1 PBD inh
Cc1ccc(C(=O)COC(=O)COc2ccccc2[N+](=O)[O-])s1	-12%	-29%	-19%	-7%
O=c1[nH]c(CSc2ccccn2)nc2ccccc12	91%	-7%	0%	-9%
CCc1ccccc1NC(=O)CSc1nc2c(oc3ccccc32)c(=O)n1-c1ccccc1F	x	x	14%	x
O=c1c2oc3ccccc3c2[nH]c(=S)n1-c1ccccc1	-52%	0%	-19%	27µM*
COc1ccc(C2c3c(n(C)c4ccccc34)C(=O)N2CC(=O)Nc2ccc(C)c(Cl)c2)cc1 (stereo not given)	x	x	5%	x
CCCCC/C=C\C/C=C\C/C=C\C/C=C\CCCCCC(=O)O	x	x	-1%	x
Cc1sc2nc(CC(=O)NN)[nH]c(=O)c2c1C	0%	-10%	-6%	17µM*
CCOC(=O)c1sc(N)c(C(N)=O)c1C	9%	2%	-6%	24µM*
CCOC(=O)N1CCC(NC(=O)c2ccc3c(c2)N(Cc2ccc(Cl)cc2)C(=O)c2ccccc2S3=O)CC1 (stereo not given)	-49%	x	-5%	x
CC1(C)CCc2cc(S(=O)(=O)N3CCN(S(=O)(=O)c4c(F)cccc4F)CC3)ccc2O1	7.9µM*	-5%	1%	x
O=C(Cc1cccs1)NCc1cccc(CNC(=O)Cc2cccs2)c1	13%	-7%	9%	1%
